PI5P4K alpha inh: PI5P4K alpha (human) kinase inhibition | max response, % | PI5P4Kalpha enzyme, ADP-Glo luminescence, 60 min; stronger effect = lower value | AID 652105 | 330,000 tested, 1.2% active; active = max response of -50% or lower; inconclusive = between -30% and -50%; inactive = -30% or higher; also: value at the top dose of about 77 µM
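PI5P4Kalpha ADP-Glo assay; 5 microM ATP final; 60 min RT reaction; HEPES pH 7.4/EGTA/CHAPS, 5% DMSO; controls lacking substrate or enzyme; luminescent end-point.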
POLH inh: blocks human DNA polymerase eta activity; 390,000 tested, 1.2% active; recombinant Pol eta, fluorescent DNA replication assay; Q9Y253; AID 588591; Potency, µM (titrated, usually from 114 µM), usual class: inhibitors
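Pol eta (10 nM) was preincubated with compounds for 15 min at room temperature, after which fluorescent replication substrate (50 nM final) was added to start the reaction. Fluorescence was read kinetically at 0 and 10 min.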
12-LOX inh: ALOX12 (human) lipoxygenase inhibition; P18054; purified 12hLO, xylenol orange hydroperoxide absorbance; Potency, µM (doses to about 108 µM), actives largely listed as inhibitors; 580,000 tested, 1.1% active
Target sequence (P18054 whole entry, looked up): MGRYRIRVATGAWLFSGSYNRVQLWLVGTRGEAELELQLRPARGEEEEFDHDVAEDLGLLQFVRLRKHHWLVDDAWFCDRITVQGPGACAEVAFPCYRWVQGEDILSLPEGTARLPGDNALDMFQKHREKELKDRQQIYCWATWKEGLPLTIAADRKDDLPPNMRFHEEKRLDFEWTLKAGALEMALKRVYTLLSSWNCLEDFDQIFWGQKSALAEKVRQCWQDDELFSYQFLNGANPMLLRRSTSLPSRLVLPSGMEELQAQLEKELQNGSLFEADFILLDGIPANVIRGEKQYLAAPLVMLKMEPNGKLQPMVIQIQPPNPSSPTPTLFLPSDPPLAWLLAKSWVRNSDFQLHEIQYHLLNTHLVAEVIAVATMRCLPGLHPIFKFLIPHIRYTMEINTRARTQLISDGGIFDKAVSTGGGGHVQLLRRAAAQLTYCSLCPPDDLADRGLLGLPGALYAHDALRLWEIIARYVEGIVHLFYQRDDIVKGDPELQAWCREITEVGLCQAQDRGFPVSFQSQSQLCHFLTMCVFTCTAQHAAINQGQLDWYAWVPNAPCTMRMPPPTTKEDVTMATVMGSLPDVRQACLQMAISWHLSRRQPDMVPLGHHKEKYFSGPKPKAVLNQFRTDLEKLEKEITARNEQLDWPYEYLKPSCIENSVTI
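Purified human 12hLO (150 nM final) in 25 mM Hepes, 0.01% Triton X-100, pH 7.0 was preincubated 15 min at room temperature with compound. Then 40 uM arachidonic acid was added, 30 min. Hydroperoxide was read by Fe-XO absorbance ratio 573/405 nm.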
Pol kappa inh: blocks human DNA polymerase kappa activity. Q9UBT6. purified Pol kappa, fluorescent DNA synthesis assay, 10 min. Potency, µM (top dose mostly 107 µM), most hits filed as inhibitors. 400,000 tested, 0.53% active. AID 588579
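Kinetic fluorescence screen: compound preincubated 15 min RT with 10 nM enzyme; 50 nM substrate (final) initiates; reads at 0/10 min.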
Pol iota inh: blocks human DNA polymerase iota activity; Pol iota fluorescent replication assay, 10 min; 390,000 tested, 1% active; Q9UNA4; Potency, µM (top dose mostly 115 µM), hits mostly inhibitors
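Fluorescent replication assay read twice, at 0 min and 10 min after adding 50 nM (final) substrate. Enzyme (10 nM) and compounds were first incubated 15 min at room temperature; enzyme-free buffer wells were negative controls.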
Pol beta inh: inhibitors of human DNA polymerase beta; 340,000 tested, 1.3% active; Potency, µM (doses to about 114 µM), most hits filed as inhibitors; Pol beta primer extension/strand displacement, fluorescence kinetic
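Preincubation: enzyme (10 nM) with compound, 15 min, RT. Reaction: substrate added to 50 nM final. Reads: 0 and 10 min. Analysis: normalized, Hill fit.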
Hits are given with their value; - = inactive; ? = inconclusive; . = not tested or not shown; ! = repeats disagree; [ ] = remark or other dose. Rows were chosen to be rich in hits. Some 2.9% of all compounds tested hit in one or more screens of this group. Unless noted, calls follow the shape of the dose curve; as a rule, active = well fitted inhibition curve with a large enough effect; inconclusive = small, poorly fitted or top-dose-only effect, or another doubt; inactive = no such curve, though single readings can be large or run the other way.

SMILES	PI5P4K alpha inh	POLH inh	12-LOX inh	Pol kappa inh	Pol iota inh	Pol beta inh
C=C(C)C1CC=C(C)/C(=N\NC(=S)Nc2ccc(C)cc2)C1 (centres undefined)	-	-	22µM	-	-	-
O=C(NCCc1c[nH]c2ccccc12)NC1CCCCCCC1	.	.	-	.	.	.
O=C(CCc1ncc(-c2ccc(F)cc2F)o1)Nc1ccccc1Cl	.	.	-	.	.	.
Clc1ccc(Cn2ccnc2-c2cc3n(n2)CCCNC3)cc1Cl	.	.	-	.	.	.
Cc1ccc2nc(COc3ccccc3NC(=O)c3ccc(F)cc3)cc(=O)n2c1	.	-	-	-	89µM	?
CN(C)S(=O)(=O)c1cccc(NC(=O)COC(=O)/C=C/c2ccc(Br)o2)c1	?	?	-	?	45µM	?
CCOC(=O)c1cccn1C1C(=O)N(Cc2ccc(C(F)(F)F)cc2)c2ccc(OC(F)(F)F)cc21 (centres undefined)	.	.	-	.	.	.
CN(C)C1(CNC(=O)c2n[nH]c(=O)c3ccccc23)CCCCCC1	.	.	-	.	.	.
Clc1ccc(-c2ccn[nH]2)cc1	-	-	?	-	-	?
CCOC(=O)c1cnc2c(C)c(Cl)ccc2c1NCCCN1CCOCC1	-	-	45µM	-	-	-
O=C(NCC(=O)N1CCN(c2ccccc2O)CC1)c1ccco1	-	-	-	-	79µM	-
C/C(=N/NC(=O)c1ccco1)c1cccc(NC(=O)c2ccc(C)s2)c1	-	-	-	89µM	-	-
Cc1cc(C)c(NC(=O)CN(C)C(=O)CSc2ccc(Br)cc2)c(C)c1	.	.	-	.	.	.
O=c1cc(/N=C/c2coc3c(ccc4ccccc43)c2=O)[nH]c(=S)[nH]1	-75	?	-	?	?	22µM
Nc1ccc(C(=O)Nc2ccc(Nc3ccncc3)cc2)cc1	-	-	-	-	?	32µM
O=C(CN1CCc2sccc2C1c1cccs1)Nc1ccc(F)cc1 (centres undefined)	.	.	-	.	.	.
CC(C)=CCc1c(O)cc(O)c2c1OC(c1ccc(O)cc1)CC2=O (centres undefined)	-63.2	-	?	-	-	.
CCOC(=O)Nc1nc(-c2ccc(F)cc2F)cs1	-	-	-	-	-	-
O=C(N=Nc1c(O)[nH]c2ccccc12)c1cccc(S(=O)(=O)Nc2ccccc2Cl)c1	-	-	-	-	-	-
O=S(=O)(CCSc1nnnn1C1CCCC1)c1cc(Cl)ccc1Cl	.	.	-	.	.	.
CC(C)(C)NC(=O)c1ccc2c(c1)C(=O)N(Cc1ccco1)C2=O	-	-	-	-	-	-
C[C@@H]1CN([C@@H](C)CO)C(=O)c2cc(C#CC3CCCCC3)cnc2O[C@@H]1CN(C)S(=O)(=O)c1ccc(F)cc1	-	-	39.8µM	.	.	.
OCC1CN(C2CCC2)CC12CCN(Cc1cc(F)ccc1F)CC2 (centres undefined)	.	.	-	.	.	.
O=C1CC(C(=O)Nc2ccc(O)c(C(=O)O)c2)C(c2ccccc2)O1 (centres undefined)	.	50µM	?	-	?	-
CC(C)N[C@H]1C[C@@H](Cc2cc(CC3CCCCC3)on2)C1(C)C	.	.	-	.	.	.
SMILES	PI5P4K alpha inh	POLH inh	12-LOX inh	Pol kappa inh	Pol iota inh	Pol beta inh
Nc1ccc(C(=O)Nc2ccc3nc(-c4cccnc4)[nH]c3c2)cc1	-	-	?	?	-	40µM
O=Cc1c(-c2ccc(Cl)cc2)oc2ccc(O)cc12	-67	45µM	?	?	?	.
CCOC(=O)N1CCN(CC(=O)Nc2cc(OCC)ccc2OCC)CC1	-	-	1.6µM	-	-	-
Cc1ccc2c(c1)N(CC(=O)NCCC1=CCCCC1)C(=O)c1cccnc1O2	-	-	20µM	-	-	-
COc1ccc(/C=C\c2nc(O)c([N+](=O)[O-])c(=O)[nH]2)cc1O	-74	-	?	-	-	-
NC(=O)CN1CCN(c2ccnc3c(F)ccc(F)c23)CC1	.	.	-	.	.	.
CCN(CC(=O)NCc1cccs1)C(=O)CCC(=O)c1ccc(C)cc1	-	-	28µM	-	-	.
C/C(=N\NC(=S)Nc1c(C)cccc1C)c1cc2ccccc2o1	-	-	?	-	-	-
CCCc1nc(C)cc(N2CCC(NCCc3ccc(Cl)cc3)CC2)n1	.	.	8.91µM	.	.	.
COCCN(Cc1ccco1)C(=O)c1cc(S(C)(=O)=O)ccc1C	.	.	-	.	.	.
Cc1cccc(N/N=C/c2ccncc2)c1	-	-	45µM	-	-	-
CCOCCn1c(N2CCN(C)CC2)nc2c1c(=O)[nH]c(=O)n2C	.	.	-	.	.	.
C(=C\c1ccco1)/C=N/n1cnnc1	-	-	-	?	40µM	-
CCCCn1c(=O)[nH]c(=O)c2c1nc(CSc1nnnn1C)n2CCC	.	.	-	.	.	.
CC(C)C(=O)N1N=C(c2ccc3c(c2)OCO3)CC1c1ccc2nccnc2c1 (centres undefined)	.	.	-	.	.	.
COc1ccc2cc(C(=O)N3CCNC(=O)C3)c(C)nc2c1	.	.	-	.	.	.
CCOC(=O)Cc1csc(NC(=O)c2sc3nc4c(C)cc(C)cc4cc3c2N)n1	.	?	?	-	50µM	32µM
CN(CCO)c1nc(N)c2c(N)nc3c(c2c1C#N)CC(=O)N3Cc1cccs1	-	?	-	-	-	-
O=C(c1ccsc1)N(Cc1cccs1)C1CC1	.	.	-	.	.	.
COc1ccc([N+](=O)[O-])cc1NC(=O)Nc1ccc(OC)c(OC)c1	-	-	-	-	-	20µM
COCCCn1c(=S)[nH]c2sc3c(c2c1=O)CCCS3	-	-	45µM	-	-	?
Cc1cccc(C(=O)NCCSC(F)(F)F)n1	.	.	-	.	.	.
Cc1ccc2c(=O)cc(C(=O)N(Cc3cccc(Cl)c3)C3CCS(=O)(=O)C3)oc2c1C (centres undefined)	.	.	-	.	.	.
COc1ccc(-c2cc(-c3cccs3)c(C#N)c(SCC(=O)NCc3ccco3)n2)cc1	-	-	.	-	-	12.6µM
Cc1ccc(NC(=O)CN2C(=O)S/C(=C\c3cc(C)n(C)c3C)C2=O)cc1	.	-	?	-	-	-
SMILES	PI5P4K alpha inh	POLH inh	12-LOX inh	Pol kappa inh	Pol iota inh	Pol beta inh
CCSc1nc2c(c(=O)[nH]1)C(C(=O)Nc1cccc(Cl)c1)CC(=O)N2 (centres undefined)	.	.	-	.	.	.
O=C(N/N=C/C(Cl)=C/c1ccc([N+](=O)[O-])cc1)C(=O)Nc1ccccc1C(=O)O	-50	45µM	?	?	18µM	20µM
CC(C)Cc1cc(-c2nn3c(-c4ccccn4)nnc3s2)n(C)n1	.	.	-	.	.	.
CCNC(=O)C1CCCN(C(=O)Cc2cccs2)CC1 (centres undefined)	-	.	50.1µM	.	.	.
COc1ccc(OC)c(CCNC(=O)Cn2sc3nc(C)cc(C)c3c2=O)c1	.	.	.	.	.	-
CN1C(=O)/C(=C/c2coc3ccc(O)cc3c2=O)SC1=S	-	-	-	-	-	-
CCOc1ccc(Nc2nc(C)c(NC(=O)c3ccc(C)cc3)c(Nc3ccc(OCC)cc3)n2)cc1	.	-	22µM	-	-	-
COc1cc(OC)c([N+](=O)[O-])cc1/C=N/NC(=O)c1ccncc1	-	32µM	-	-	?	-
CCCCCCSc1nc(O)c(C2OC(=O)c3c2ccc(OC)c3OC)c(=O)n1-c1ccccc1 (centres undefined)	-	17.8µM	-	-	?	-
O=C(O)/C(=N/NC(=O)c1ccc(Cl)cc1)c1ccccc1	-	-	-	-	-	25µM
Cc1nonc1C(=O)N/N=C/c1ccc(O)c(O)c1	-	-	?	-	-	-

High-throughput results deposited in PubChem BioAssay by National Center for Advancing Translational Sciences (NCATS).
